The nature of experiment [1]: antimalarial activity against Dd2 strain (AID 2302;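 active = growth inhibition above 50% at the single 2 µM test dose, taken to imply half-maximal potency below 2 µM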;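 also: 0% = DMSO untreated growth and 100% = chloroquine plus artemisinin killed control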). Particulars: P. falciparum Dd2 in RBCs, LDH growth readout, 72 h; at 2 µM; active compounds read high.
Experiment [2] in a line: human hepatoma cell viability loss – ATP luminescence, cytotoxicity control for P. falciparum antimalarial project, primary screen (AID 2303;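 active = inhibition above 50%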;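 also: 0% = DMSO wells and 100% = digitonin-killed cells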). Particulars: HepG2 viability, 24-48 h, at 10 µM, active compounds read high.
For experiment [3], the target named is L-lactate dehydrogenase (Plasmodium falciparum (isolate CDC / Honduras)) (UniProt Q27743). The experiment is described as follows: PfLDH activity inhibition – cell lysate, 3D7 strain, counter-screen for P. falciparum growth inhibition project (AID 2304).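 Also: 0% = vehicle and 100% = reference inhibitor.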 Particulars: P. falciparum 3D7 crude extract, LDH APAD/NBT absorbance; at 2 µM; active compounds read high. (A counterscreen serves to expose hits that act by an unwanted route or on another target.)

Experiment [4] in a line: inhibition of 3D7 malaria parasite growth – strain 3D7 (AID 2306).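 Also: 0% = DMSO wells and 100% = chloroquine plus artemisinin control wells.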 The note with it: P. falciparum 3D7 erythrocytic growth, LDH absorbance, 72 h; at 2 µM; active compounds read high.
The target in experiment [5] is Calcium-dependent protein kinase 1 (Plasmodium falciparum (isolate 3D7)) (UniProt P62344). The experiment can be described thus: PfCDPK1 kinase inhibitors, biochemical, TCAMS library (AID 1159585; cut-off not given, nearly all actives have IC50 up to about 0.98 µM;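 also: inhibitors leave more ATP so luminescence rises with inhibition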). Particulars: recombinant PfCDPK1, Kinase-Glo ATP depletion luminescence. A general note: Kinase-Glo measures the ATP left after a reaction by luminescence.
Experiment [6] has as its target Plasmodium falciparum protein kinase 6 (PK6, PF3D7_1337100) (UniProt Q8IDW1). The experiment can be described thus: PfPK6 kinase inhibitors, biochemical, TCAMS library (AID 1159586). Particulars: recombinant PfPK6, Kinase-Glo ATP depletion luminescence.
The target in experiment [7] is Protein kinase 7 (PK7), Plasmodium falciparum 3D7 (PF3D7_0213400) (UniProt Q7YTF7). The experiment can be described thus: inhibition of Plasmodium PK7 catalytic activity – biochemical, TCAMS antimalarial set, Kinase-Glo luminescence (AID 1159587). Particulars: recombinant PfPK7, Kinase-Glo ATP depletion luminescence.
Experiment [8] deals with Calcium-dependent protein kinase 4 (Plasmodium falciparum (isolate 3D7)) (UniProt Q8IBS5). The experiment is described as follows: PfCDPK4 kinase inhibitors, biochemical, TCAMS library (AID 1159588; cut-off not given, nearly all actives have IC50 up to about 0.91 µM). The note with it: recombinant PfCDPK4, Kinase-Glo ATP depletion luminescence.

Molecules are shown by their SMILES. A number with no mark means an inactive call. For some of these results: Potency and affinity values are given separately. Active and inactive are the calls of the source. Unless noted, no rule for the calls is given here.

As usually defined, the inhibition is the relative decrease from the control value, in per cent.

Calcium-dependent protein kinase 1 (Plasmodium falciparum (isolate 3D7)), sequence (P62344 whole entry, looked up): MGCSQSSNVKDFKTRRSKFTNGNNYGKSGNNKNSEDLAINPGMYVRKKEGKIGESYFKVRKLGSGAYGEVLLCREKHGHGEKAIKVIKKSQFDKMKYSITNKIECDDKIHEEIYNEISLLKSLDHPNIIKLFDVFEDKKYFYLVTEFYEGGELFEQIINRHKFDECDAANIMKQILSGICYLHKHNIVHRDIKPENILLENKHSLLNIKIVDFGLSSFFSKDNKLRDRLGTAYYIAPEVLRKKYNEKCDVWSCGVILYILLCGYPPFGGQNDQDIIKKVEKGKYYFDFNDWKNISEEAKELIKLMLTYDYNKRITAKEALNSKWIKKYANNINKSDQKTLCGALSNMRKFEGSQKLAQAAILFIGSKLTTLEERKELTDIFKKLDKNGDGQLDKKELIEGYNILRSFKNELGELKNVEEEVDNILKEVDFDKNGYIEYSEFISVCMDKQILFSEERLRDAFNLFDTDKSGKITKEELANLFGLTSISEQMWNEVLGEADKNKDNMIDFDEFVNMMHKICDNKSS
L-lactate dehydrogenase (Plasmodium falciparum (isolate CDC / Honduras)), sequence (Q27743 whole entry, looked up): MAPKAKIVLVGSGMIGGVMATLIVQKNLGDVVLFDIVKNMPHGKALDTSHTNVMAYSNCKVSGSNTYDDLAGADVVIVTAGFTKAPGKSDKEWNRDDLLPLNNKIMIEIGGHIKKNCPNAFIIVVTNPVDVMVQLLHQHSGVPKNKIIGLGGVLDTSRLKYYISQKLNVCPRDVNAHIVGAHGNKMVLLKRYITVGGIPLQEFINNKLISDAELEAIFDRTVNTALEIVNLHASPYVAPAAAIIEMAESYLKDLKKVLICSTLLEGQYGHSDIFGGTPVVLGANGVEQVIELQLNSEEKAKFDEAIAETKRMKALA
Plasmodium falciparum protein kinase 6 (PK6, PF3D7_1337100), sequence (Q8IDW1 1-305): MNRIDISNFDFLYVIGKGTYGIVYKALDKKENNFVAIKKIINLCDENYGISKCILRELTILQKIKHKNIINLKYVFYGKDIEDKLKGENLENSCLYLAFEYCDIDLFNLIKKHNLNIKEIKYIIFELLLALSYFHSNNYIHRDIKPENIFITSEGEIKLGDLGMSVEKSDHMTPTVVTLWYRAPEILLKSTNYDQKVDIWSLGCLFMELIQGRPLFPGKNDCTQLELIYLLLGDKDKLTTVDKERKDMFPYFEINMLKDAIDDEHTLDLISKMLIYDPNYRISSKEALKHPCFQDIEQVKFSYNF
Calcium-dependent protein kinase 4 (Plasmodium falciparum (isolate 3D7)), sequence (Q8IBS5 whole entry, looked up): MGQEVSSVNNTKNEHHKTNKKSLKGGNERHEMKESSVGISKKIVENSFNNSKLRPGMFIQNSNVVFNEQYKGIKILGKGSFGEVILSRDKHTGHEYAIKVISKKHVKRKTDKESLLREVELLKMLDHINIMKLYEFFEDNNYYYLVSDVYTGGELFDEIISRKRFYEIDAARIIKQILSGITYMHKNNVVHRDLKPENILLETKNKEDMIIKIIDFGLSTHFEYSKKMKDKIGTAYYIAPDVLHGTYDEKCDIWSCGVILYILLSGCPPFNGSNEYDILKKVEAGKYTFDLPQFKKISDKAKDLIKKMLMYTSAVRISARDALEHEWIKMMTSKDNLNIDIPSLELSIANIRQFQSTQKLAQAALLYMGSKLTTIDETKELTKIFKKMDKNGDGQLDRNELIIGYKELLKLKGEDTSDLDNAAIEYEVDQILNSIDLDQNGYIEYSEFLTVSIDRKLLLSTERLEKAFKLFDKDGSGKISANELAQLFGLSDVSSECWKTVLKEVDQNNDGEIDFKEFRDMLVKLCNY
Protein kinase 7 (PK7), Plasmodium falciparum 3D7 (PF3D7_0213400), sequence (Q7YTF7 1-343): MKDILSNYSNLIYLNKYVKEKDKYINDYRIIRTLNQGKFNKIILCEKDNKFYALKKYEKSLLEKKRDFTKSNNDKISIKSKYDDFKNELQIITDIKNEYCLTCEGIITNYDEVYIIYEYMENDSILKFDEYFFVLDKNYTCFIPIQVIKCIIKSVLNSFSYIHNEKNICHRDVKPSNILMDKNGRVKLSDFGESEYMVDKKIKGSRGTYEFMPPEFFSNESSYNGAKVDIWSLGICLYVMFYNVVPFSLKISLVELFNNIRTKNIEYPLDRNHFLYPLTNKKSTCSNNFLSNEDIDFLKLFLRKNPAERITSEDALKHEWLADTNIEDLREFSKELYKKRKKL

In the case of `COc1ccc2nccc([C@@H](O)CN3CC[C@H](NCc4cnc5c(c4)NC(=O)CS5)[C@H](F)C3)c2c1`, the growth inhibition in experiment [1] and in experiment [4] was 90% (active) in each case. Besides, the inhibition was -4% in experiment [2] and -2% in experiment [3]. Further, the result in experiment [5], in experiment [6], in experiment [7] and in experiment [8] was inactive.
Turning to `COc1cc(NC(=O)/C=C/c2ccccc2OC(F)(F)F)cc(OCCN2CCC(O)(c3ccccc3)CC2)c1`, the growth inhibition in experiment [1] was 50% (active); in experiment [4], 102% (active). Moreover, the inhibition was 61% (active) in experiment [2] and 2% in experiment [3]. Besides, the outcome in experiment [5], in experiment [6], in experiment [7] and in experiment [8] was inactive.
Regarding `CCCNCc1ccc(-c2ccc(CN(CCOC)C(=O)[C@H]3CCCO3)cc2)nc1`, the growth inhibition in experiment [1] was 6%; in experiment [4], 98% (active). Also, the inhibition in experiment [2] is 1%; in experiment [3] it was -3%. Besides, the outcome in experiment [5], in experiment [6], in experiment [7] and in experiment [8] was inactive.
Consider `Cc1ccc(C(C#N)c2ccc3c(C(F)(F)F)cc(C(F)(F)F)nc3n2)cc1` (stereo not given), for which the growth inhibition in experiment [1] was 36%; in experiment [4], 96% (active). In addition, the inhibition is 14% in experiment [2] and 2% in experiment [3]. The outcome in experiment [5], in experiment [6], in experiment [7] and in experiment [8] was inactive.
In the case of `NC(=NC1CC1)c1ccc2nc(CCCCCc3nc4ccc(C(N)=NC5CC5)cc4[nH]3)[nH]c2c1`, the growth inhibition was 72% (active) in experiment [1] and 89% (active) in experiment [4]. Besides, the inhibition in experiment [2] was -3%; in experiment [3] it was 2%. Further, the result in experiment [5], in experiment [6], in experiment [7] and in experiment [8] was inactive.
Take `NCc1cccc(-c2ccc3ccnc(N)c3c2)c1`: the growth inhibition is 96% (active) in experiment [1] and 101% (active) in experiment [4]. Moreover, the inhibition in experiment [2] was 7%; in experiment [3], 0%. The outcome in experiment [5], in experiment [6], in experiment [7] and in experiment [8] was inactive.
Consider `COc1ccccc1CNC(=O)CCn1c(=O)[nH]c2ccsc2c1=O`, for which the growth inhibition is 75% (active) in experiment [1] and 85% (active) in experiment [4]. In addition, the results for the inhibition in experiment [2] and in experiment [3] were -5% and -7%, respectively. Moreover, the outcome in experiment [5], in experiment [6], in experiment [7] and in experiment [8] was inactive.
For the compound `CS(=O)(=O)n1c(CN2CCN(c3ncc(C(F)(F)F)cc3Cl)CC2)nc2ccccc21`, the figures for the growth inhibition in experiment [1] and in experiment [4] were 59% (active) and 83% (active), respectively. Besides, the inhibition is -2% in experiment [2] and -4% in experiment [3]. Besides, the outcome in experiment [5], in experiment [6], in experiment [7] and in experiment [8] was inactive.
`Fc1ccc2nc(-c3ccc(-c4ccc(CNCCc5ccncc5)cc4)s3)[nH]c2c1`: the growth inhibition is 100% (active) in experiment [1] and 99% (active) in experiment [4]. In addition, the inhibition is 34% in experiment [2] and -3% in experiment [3]. Besides, the result in experiment [5], in experiment [6], in experiment [7] and in experiment [8] was inactive.
Turning to `c1ccc(-n2ncc(CNCc3ccc(-c4cccc(-c5nc6ccccc6[nH]5)c4)cc3)n2)cc1`, the growth inhibition in experiment [1] is 9%; in experiment [4], 94% (active). The inhibition was 21% in experiment [2] and 3% in experiment [3]. The result in experiment [5], in experiment [6], in experiment [7] and in experiment [8] was inactive.
With `CN(C)c1ccc(C2(c3ccccc3)N=C(N)N(CCCc3ccccc3)C2=O)cc1` (stereo not given), the growth inhibition was 97% (active) in experiment [1] and 99% (active) in experiment [4]. Also, the inhibition was 4% in experiment [2] and 0% in experiment [3]. In addition, the outcome in experiment [5], in experiment [6], in experiment [7] and in experiment [8] was inactive.
With `O=C(/C=C/c1ccc(Cl)c(Cl)c1)N1CCC(CN2CCC(c3c[nH]c4ncccc34)CC2)CC1`, the growth inhibition in experiment [1] was 20%; in experiment [4] it was 84% (active). Besides, the inhibition in experiment [2] is 38%; in experiment [3], -1%. The result in experiment [5], in experiment [6], in experiment [7] and in experiment [8] was inactive.
For the compound `CCCCOc1c(CCC)cc(Cc2cnc(N)nc2N)cc1CCC`, the growth inhibition in experiment [1] is -2%; in experiment [4] it was 97% (active). The inhibition in experiment [2] was 27%; in experiment [3], 2%. Besides, the outcome in experiment [5], in experiment [6], in experiment [7] and in experiment [8] was inactive.
Take `COc1ccc(CNCc2cccc(-c3csc(-c4nc5ccccc5[nH]4)c3)c2)cc1`: the growth inhibition in experiment [1] was 22%; in experiment [4], 100% (active). For the same compound, the figures for the inhibition in experiment [2] and in experiment [3] were 17% and -1%, respectively. The outcome in experiment [5], in experiment [6], in experiment [7] and in experiment [8] was inactive.
Consider `COc1ccccc1CNC(=O)c1cc(Br)cc(N2CCN(c3ccncc3)CC2)c1`, for which the growth inhibition is 76% (active) in experiment [1] and 95% (active) in experiment [4]. In addition, the results for the inhibition in experiment [2] and in experiment [3] were 43% and 0%, respectively. In addition, the result in experiment [5], in experiment [6], in experiment [7] and in experiment [8] was inactive.
For `CCN(CC)CCCNc1nccc(N2CCc3ncnc(Nc4ccc(OCc5cccc(F)c5)c(Cl)c4)c3C2)n1`, the figures for the growth inhibition in experiment [1] and in experiment [4] were 95% (active) and 101% (active), respectively. For the same compound, the results for the inhibition in experiment [2] and in experiment [3] were 100% (active) and 7%, respectively. Moreover, the result in experiment [5], in experiment [6], in experiment [7] and in experiment [8] was inactive.
On to `c1ccc(C2CCC(N3CCC(N4CCCC4)CC3)CC2)cc1` (stereo not given), for which the growth inhibition in experiment [1] was 46%; in experiment [4], 102% (active). The inhibition is 9% in experiment [2] and -2% in experiment [3]. Besides, the result in experiment [5], in experiment [6], in experiment [7] and in experiment [8] was inactive.
Turning to `Cc1ccc(F)c(CN2CCC(N3CC(c4ccccc4)(c4ccccc4)OC3=O)CC2)c1Cl`, the growth inhibition in experiment [1] was 89% (active); in experiment [4] it was 95% (active). The figures for the inhibition in experiment [2] and in experiment [3] were 11% and -4%, respectively. Moreover, the result in experiment [5], in experiment [6], in experiment [7] and in experiment [8] was inactive.
As for `COc1ccc(-c2cccc(NC(=O)c3cccc(C#N)c3)c2)cc1CN1CCNCC1`, the growth inhibition in experiment [1] was 15%; in experiment [4] it was 101% (active). Besides, the inhibition in experiment [2] is 27%; in experiment [3] it was 0%. In addition, the result in experiment [5], in experiment [6], in experiment [7] and in experiment [8] was inactive.
In the case of `O=C(Nc1ccc(CN2CCCCC2)cc1)c1ccc(COc2ccc([N+](=O)[O-])cc2)o1`, the growth inhibition in experiment [1] was -3%; in experiment [4], 86% (active). Also, the values for the inhibition in experiment [2] and in experiment [3] were 12% and -1%, respectively. The result in experiment [5], in experiment [6], in experiment [7] and in experiment [8] was inactive.

Source of the values: PubChem BioAssay.
